Rows were chosen to be rich in hits. Some 19% of all compounds tested hit in one or more screens of this group.
KB-V1 MDR tox – qHTS assay for MDR1-selective chemotherapeutics: Primary screen using the drug-selected MDR subline cells KB-V1; 400,000 compounds, 3.4% hits; KB-V1 MDR cells viability, CellTiter-Glo, 72 h; Potency, µM (doses to about 46.1 µM), usual class: cytotoxic; further: nearly all actives have a fitted effect of over 60% in size
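KB-V1 cells (P-gp-expressing MDR subline of KB-3-1) in phenol-red-free DMEM with 10% FBS were exposed to library compounds over a concentration series for 72 h at 37 degrees C. Viability read by CellTiter-Glo luminescence; concentration-effect curves fitted after normalization.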
HT1080 IDH1KD tx – qHTS for induction of synthetic lethality in tumor cells producing 2HG: qHTS for the HT-1080-IDH1KD cell line. HT-1080 IDH1 knockdown viability, ATP luminescence, 48 h. 360,000 compounds, 2% hits. AID 686971, 2013. Potency, µM (doses to about 46.1 µM), most hits filed as cytotoxic
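Knockdown cells (IDH1KD HT-1080) received compounds 2 h after plating at 750 cells/well and were kept 48 h at 37 °C in 5% FBS RPMI. A CellTiter-Glo luminescence read gave % activity for curve fitting.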
DT40 TDP1 no CPT – qHTS for Inhibitors of human tyrosyl-DNA phosphodiesterase 1 (TDP1): qHTS in cells in absence of CPT | DT40 Tdp1-/- hTDP1 cells, no CPT, ATP luminescence, 48 h | Potency, µM (titrated, usually from 46.2 µM), hits mostly inhibitors | 420,000 compounds, 15% hits; further: nearly all actives have a fitted effect of over 55% in size
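Seeded 400 DT40-hTDP1 cells/well (vehicle DMSO, no 20 nM CPT); pinned compounds; ≥48 hr at 37 °C; CellTiter-Glo luminescence as viability measure.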
KB-3-1 cytotox – qHTS assay for MDR1-selective chemotherapeutics: Primary screen using the parental adenocarcinoma cell KB-3-1 | Potency, µM (series often up to 46.1 µM), most hits filed as cytotoxic | 400,000 compounds, 1.4% hits | AID 1347075, 2019 | KB-3-1 viability, CellTiter-Glo ATP luminescence, 72 h; further: nearly all actives have a fitted effect of over 60% in size
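Here the drug-naive KB-3-1 line serves as comparator for MDR sub-line selectivity; cells received compound titrations, 72 h at 37 °C, then CellTiter-Glo readout.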
DT40 TDP1 CPT – qHTS for Inhibitors of human tyrosyl-DNA phosphodiesterase 1 (TDP1): qHTS in cells in presence of CPT; chicken DT40 Tdp1-/-;hTDP1 cells + 20 nM CPT, ATP luminescence, 48 h; Potency, µM (series often up to 46.2 µM), actives largely listed as inhibitors; 420,000 compounds, 12% hits; further: nearly all actives have a fitted effect of over 55% in size
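Chicken DT40 Tdp1-/- cells stably complemented with human TDP1 were seeded at 400 cells/well in medium containing 20 nM camptothecin, exposed to pin-transferred compounds, and grown at 37 °C for at least 48 hr. Viability was read as ATP luminescence.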
HT1080-NT tox – qHTS for induction of synthetic lethality in tumor cells producing 2HG: qHTS for the HT-1080-NT fibrosarcoma cell line; 360,000 compounds, 1.6% hits; Potency, µM (top dose mostly 46.1 µM), actives largely listed as cytotoxic; HT-1080-NT fibrosarcoma viability, CellTiter-Glo ATP luminescence, 48 h;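 further: NT is the 2HG producing partner of a matched IDH1 knockdown line; nearly all actives have a fitted effect of over 55% in size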
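Viability of the 2HG-overproducing fibrosarcoma line after 48 hours of compound exposure at 37 degrees C was determined by luminescence with CellTiter-Glo, and concentration-effect curves were then fitted and categorized.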
Numbers stand for hits; n = inactive; u = inconclusive; x = no result shown; ! = not confirmed by another sample. The call rests on the fitted dose curve; in most records, active means well fitted curve in the direction sought with a large enough effect; inconclusive means small, poorly fitted or top-dose-only effect, or another doubt; inactive means no such curve, though single readings can be large; an effect the other way counts as inactive or inconclusive.

SMILES	KB-V1 MDR tox	HT1080 IDH1KD tx	DT40 TDP1 no CPT	KB-3-1 cytotox	DT40 TDP1 CPT	HT1080-NT tox
Cc1[nH]nc2ccc(-c3cncc(OC[C@@H](N)Cc4c[nH]c5ccccc45)c3)cc12	25.9µM	10.3µM	0.581µM	u	0.581µM	18.4µM
O=P(O)(O)Oc1ccccc1P(=O)(c1ccccc1)c1ccccc1	n	n	n	n	n	n
Cc1cccn2c(=O)c3c(nc12)N1CCC(Cc2ccccc2)CC1C1(C3)C(=O)N(C)C(=O)N(C)C1=O (stereo unspecified)	u	n	u	n	18.4µM	n
Nc1ncnc2c1ccn2[C@@H]1O[C@H](CO)[C@@H](O)[C@H]1O	0.206µM	0.82µM	0.146µM	0.184µM	0.0206µM	0.651µM
COC(=O)C1=C(c2ccc(OC)c(OC)c2)C[C@@H]2CC[C@H]1N2C(=O)N1CCC(C)CC1	n	n	10µM	n	21µM	n
COC(=O)[C@@H](Cc1ccccc1)N(Cc1ccccc1)S(=O)(=O)N(Cc1ccccc1)[C@H](Cc1ccccc1)C(=O)OC	u	n	10µM!	u	23µM	n
COc1ccc(CCCc2nnc(SCC(=O)Nc3ccc(C)c(C)c3)o2)cc1	n	n	u	n	u	n
Cc1cccc(NC(=O)Cn2cc(C(=O)c3ccccc3)c3ccccc32)c1C	n	x	u	n	u	x
Cc1ccc(N2C(=O)NC(=O)/C(=C\c3cc(C)n(-c4sc5c(c4C#N)CCCC5)c3C)C2=O)cc1	n	u	u	n	u	u
CN1C2CCC1CC(OC(=O)CCN1CCCC1)C2 (stereo unspecified)	n	n	n	n	n	n
COC(=O)C1=C(c2ccc(C(C)=O)cc2)C[C@@H]2CC[C@H]1N2C(=O)N1CCC(C)CC1	n	n	21µM	n	18µM	n
CCN(CC)CCNC(=O)c1c(C)[nH]c(/C=C2\C(=O)Nc3ccc(F)cc32)c1C	x	x	3.76µM	x	4.22µM	x
COC(=O)[C@@]1(Sc2ccc(C)cc2)CC(=O)N(P(=O)(OC)OC)[C@@H]1c1ccccc1	n	n	u	n	u	n
O[C@@H]1CCCN2C[C@@H](O)[C@@H](O)C12 (stereo partly specified)	x	x	n	x	n	x
NC(=O)Cc1cccc(C(=O)c2ccccc2)c1N	x	x	u	x	n	x
COc1cccc(C(=O)C2CCCN(Cc3ccon3)C2)c1 (stereo unspecified)	n	n	n	u	n	n
CCn1nc(/C=C/c2ccccc2)nc2c(=O)n(C)c(=O)nc1-2	u	1.84µM	2.06µM	4.11µM	1.64µM	4.11µM
C/C=C(\C)C(=O)N[C@@H](c1ccccc1)[C@@H](O)C(=O)O[C@H]1C[C@@]2(O)[C@@H](OC(=O)c3ccccc3)C3[C@](C)(C(=O)[C@H](O)C(=C1C)C2(C)C)[C@@H](O)C[C@H]1OC[C@@]31OC(C)=O (stereo partly specified)	n	0.0058µM	0.164µM	u	0.0461µM	0.0411µM
Cc1ccsc1C(=O)C1CCCN(Cc2cnc(N3CCCC3)s2)C1 (stereo unspecified)	n	n	18.4µM	n	11.6µM	n
COc1ccc(NC(=O)N2C[C@@H]3C[C@@H](C2)c2cccc(=O)n2C3)c(OC)c1	n	n	n	n	n	n
COc1cc(CN2CCCC(C(=O)c3sccc3C)C2)cc(OC)c1O (stereo unspecified)	n	n	u	n	u	n
CCOP(=O)(OCC)OCC	n	n	n	n	n	n
O=C(Oc1ccccc1)N1CCC2(CCN(Cc3nccs3)CC2)CC1	x	x	u	x	n	x
C=CCN=C=S	x	x	n	x	n	x
CC(CNC(=O)CCS(=O)(=O)c1ccc2c(c1)oc(=O)n2C)c1ccccc1 (stereo unspecified)	n	n	n	n	n	n
SMILES	KB-V1 MDR tox	HT1080 IDH1KD tx	DT40 TDP1 no CPT	KB-3-1 cytotox	DT40 TDP1 CPT	HT1080-NT tox
CC(C)C(=O)Nc1ccc(S(=O)(=O)N2CC3CC(C2)c2cccc(=O)n2C3)cc1 (stereo unspecified)	n	n	n	n	n	n
COc1ccccc1NC(=O)c1cn(CCC#N)nc1-c1cccc(Cl)c1	n	n	u	n	u	n
C/C(=N\Nc1cccc2ccccc12)c1c(O)n(Cc2ccccc2)c(=O)[nH]c1=O	n	n	20.6µM	n	16.4µM	n
CC(C)=CCCC1(C)C=Cc2c(O)c3c(c(CC=C(C)C)c2O1)OC12C(=CC4CC1C(C)(C)OC2(C/C=C(/C)C(=O)O)C4=O)C3=O (stereo unspecified)	x	x	1.03µM	x	0.92µM	x
COc1ccccc1-c1nn2c(=O)cc(CN3CCN(C(=O)Nc4ccc(C)cc4Cl)CC3)nc2s1	u	x	6.5µM	u	15µM	x
CCC1(CC)C(=N)N(C)C(=O)NC1=O	n	n	n	n	n	n
CCOC(=O)CCCCCNC(=O)c1c(O)[nH]c(=O)[nH]c1=O	n	n	n	n	n	n
COc1ccc(C(=O)Nc2ccccc2-c2nnn(CC(=O)Nc3ccc4c(c3)OCCO4)n2)cc1	u	n	u	n	u	n
NC(Cc1nc2ccccc2[nH]1)c1ccc(Cl)cc1 (stereo unspecified)	n	n	n	n	n	n
Cc1ccsc1C(=O)C1CCCN(Cc2ccc(-n3cccn3)cc2)C1 (stereo unspecified)	u	u	14.6µM	n	20.6µM	n
Cc1ccc(-c2nn3c(=O)cc(CN4CCN(C(=O)COc5ccc(C)c(C)c5)CC4)nc3s2)cc1	n	x	u	n	u	x
CC/C(=N\NC(=O)Nc1ccccc1)c1c(O)n(Cc2ccccc2)c(=O)[nH]c1=O	n	u	n	u	n	u
Cc1ccc(NC(=O)Nc2cc3c(cc2N2CCCCC2)n(C)c(=O)n3C)cc1Cl	n	x	7.3µM	n	16µM	x

From PubChem BioAssay
